From the supplement of paper PMC10849652
Targets with a hit are over-represented here; the source holds about 8,800 in all. About 0.5% of all pairs of compound and target were hits.

Compound: CC1=C(C(CC(=O)N1)C2=CC=C(C=C2)C(F)(F)F)C(=O)NC3=C(C=C4C(=C3)C=NN4)F
Experiment: log2 fold change, soluble protein after heating vs DMSO (PISA); higher = thermal stabilisation; K562 lysate, 10 uM; active = over 0.2 and 3.5 SD of the protein, either way, in both replicates (recomputed)
Method in brief: (§1)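 To prepare the extract, K562 pellets were dounce-homogenised in PBS pH 7.4 with 1 mM MgCl2, giving crude material at 1 mg/mL protein. This was treated with 10 μM compound for 30 min, then heated in aliquots for 3 min over 48°C-58°C before pooling and addition of NP-40 to 0.5% at 4°C. Centrifugation at 21,000xg for 90 min left soluble protein in the supernatant, which TMTpro 16plex LC-MS/MS quantified with equalised channel sums. Results are log-two fold changes in thermal stability compared with solvent controls, from duplicates.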

Sequence of UniProt P25440 (P25440 whole entry, looked up): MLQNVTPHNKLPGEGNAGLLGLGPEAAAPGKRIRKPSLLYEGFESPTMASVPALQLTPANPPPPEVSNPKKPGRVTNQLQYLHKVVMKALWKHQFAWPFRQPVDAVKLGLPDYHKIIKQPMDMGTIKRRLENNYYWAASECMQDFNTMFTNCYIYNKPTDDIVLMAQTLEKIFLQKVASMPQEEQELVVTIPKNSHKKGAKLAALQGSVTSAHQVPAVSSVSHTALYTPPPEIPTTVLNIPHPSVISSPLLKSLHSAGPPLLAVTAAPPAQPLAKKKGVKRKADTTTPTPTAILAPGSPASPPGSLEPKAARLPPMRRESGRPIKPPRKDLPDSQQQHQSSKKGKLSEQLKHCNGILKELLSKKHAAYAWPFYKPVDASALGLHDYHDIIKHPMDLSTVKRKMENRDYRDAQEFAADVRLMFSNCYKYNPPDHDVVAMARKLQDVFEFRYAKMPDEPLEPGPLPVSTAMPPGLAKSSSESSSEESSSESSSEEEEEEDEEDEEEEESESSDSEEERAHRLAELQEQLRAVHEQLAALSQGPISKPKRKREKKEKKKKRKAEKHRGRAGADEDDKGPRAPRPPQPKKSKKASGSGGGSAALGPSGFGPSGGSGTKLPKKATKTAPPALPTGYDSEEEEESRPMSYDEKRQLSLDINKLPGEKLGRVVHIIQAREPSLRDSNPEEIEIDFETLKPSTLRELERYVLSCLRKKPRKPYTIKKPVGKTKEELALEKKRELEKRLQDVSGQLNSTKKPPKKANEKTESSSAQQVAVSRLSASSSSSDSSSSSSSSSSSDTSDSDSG
Sequence of UniProt Q9UQ88 (Q9UQ88 whole entry, looked up): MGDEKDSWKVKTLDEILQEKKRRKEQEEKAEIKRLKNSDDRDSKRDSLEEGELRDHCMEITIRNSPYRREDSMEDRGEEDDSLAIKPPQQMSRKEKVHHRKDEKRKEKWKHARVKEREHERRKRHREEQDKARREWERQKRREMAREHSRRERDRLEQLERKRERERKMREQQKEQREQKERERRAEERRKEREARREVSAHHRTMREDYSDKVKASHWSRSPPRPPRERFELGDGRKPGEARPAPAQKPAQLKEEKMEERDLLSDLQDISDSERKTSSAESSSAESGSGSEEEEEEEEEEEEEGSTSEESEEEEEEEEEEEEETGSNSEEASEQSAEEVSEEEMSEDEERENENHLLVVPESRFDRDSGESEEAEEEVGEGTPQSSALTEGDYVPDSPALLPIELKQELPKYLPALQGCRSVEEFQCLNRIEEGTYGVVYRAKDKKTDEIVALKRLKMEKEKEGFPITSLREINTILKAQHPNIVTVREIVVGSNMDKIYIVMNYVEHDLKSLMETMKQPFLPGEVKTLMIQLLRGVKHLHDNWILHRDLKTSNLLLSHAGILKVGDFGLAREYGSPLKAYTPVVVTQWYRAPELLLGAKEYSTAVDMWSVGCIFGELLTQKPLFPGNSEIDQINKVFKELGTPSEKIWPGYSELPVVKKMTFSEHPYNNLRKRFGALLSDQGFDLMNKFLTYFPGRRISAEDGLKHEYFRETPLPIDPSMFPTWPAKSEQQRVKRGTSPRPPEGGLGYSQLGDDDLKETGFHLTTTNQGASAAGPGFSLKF
Sequence of UniProt Q6ZRI6 (Q6ZRI6 whole entry, looked up): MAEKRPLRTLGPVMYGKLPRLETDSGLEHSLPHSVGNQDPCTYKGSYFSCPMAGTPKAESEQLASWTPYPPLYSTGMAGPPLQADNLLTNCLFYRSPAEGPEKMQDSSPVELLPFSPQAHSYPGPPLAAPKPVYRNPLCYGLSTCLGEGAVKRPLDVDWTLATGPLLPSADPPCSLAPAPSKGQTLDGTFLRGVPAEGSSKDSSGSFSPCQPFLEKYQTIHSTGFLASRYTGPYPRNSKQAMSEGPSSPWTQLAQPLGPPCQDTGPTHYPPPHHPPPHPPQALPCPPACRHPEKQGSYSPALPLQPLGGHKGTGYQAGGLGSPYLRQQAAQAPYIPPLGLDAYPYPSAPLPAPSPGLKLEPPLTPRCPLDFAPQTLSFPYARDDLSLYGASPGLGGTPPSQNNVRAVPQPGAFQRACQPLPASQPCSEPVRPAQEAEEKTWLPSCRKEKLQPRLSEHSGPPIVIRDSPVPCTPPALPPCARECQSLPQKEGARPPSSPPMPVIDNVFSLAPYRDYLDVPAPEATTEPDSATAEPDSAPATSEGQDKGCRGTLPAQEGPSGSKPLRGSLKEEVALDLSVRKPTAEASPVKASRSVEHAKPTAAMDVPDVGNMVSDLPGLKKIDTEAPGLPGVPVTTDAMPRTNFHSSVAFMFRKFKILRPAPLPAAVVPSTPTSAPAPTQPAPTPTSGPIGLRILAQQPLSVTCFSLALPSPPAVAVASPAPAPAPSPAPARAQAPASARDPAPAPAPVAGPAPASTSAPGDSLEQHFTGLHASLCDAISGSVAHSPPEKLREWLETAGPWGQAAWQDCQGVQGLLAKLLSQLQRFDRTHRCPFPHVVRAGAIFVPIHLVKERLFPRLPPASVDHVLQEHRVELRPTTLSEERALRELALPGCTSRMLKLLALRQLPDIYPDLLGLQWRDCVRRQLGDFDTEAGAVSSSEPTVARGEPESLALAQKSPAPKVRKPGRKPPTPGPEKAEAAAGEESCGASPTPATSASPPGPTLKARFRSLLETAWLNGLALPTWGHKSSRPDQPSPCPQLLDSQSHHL
Sequence of UniProt P55210 (P55210 whole entry, looked up): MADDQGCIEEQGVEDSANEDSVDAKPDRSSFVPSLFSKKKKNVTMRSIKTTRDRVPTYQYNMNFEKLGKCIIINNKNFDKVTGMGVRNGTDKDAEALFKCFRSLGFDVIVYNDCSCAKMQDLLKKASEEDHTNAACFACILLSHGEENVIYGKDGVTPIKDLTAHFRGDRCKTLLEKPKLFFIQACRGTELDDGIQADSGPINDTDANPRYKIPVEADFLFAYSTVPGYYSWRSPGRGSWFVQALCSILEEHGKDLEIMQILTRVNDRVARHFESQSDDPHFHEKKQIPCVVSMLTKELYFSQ
Sequence of UniProt Q96LT7 (Q96LT7 whole entry, looked up): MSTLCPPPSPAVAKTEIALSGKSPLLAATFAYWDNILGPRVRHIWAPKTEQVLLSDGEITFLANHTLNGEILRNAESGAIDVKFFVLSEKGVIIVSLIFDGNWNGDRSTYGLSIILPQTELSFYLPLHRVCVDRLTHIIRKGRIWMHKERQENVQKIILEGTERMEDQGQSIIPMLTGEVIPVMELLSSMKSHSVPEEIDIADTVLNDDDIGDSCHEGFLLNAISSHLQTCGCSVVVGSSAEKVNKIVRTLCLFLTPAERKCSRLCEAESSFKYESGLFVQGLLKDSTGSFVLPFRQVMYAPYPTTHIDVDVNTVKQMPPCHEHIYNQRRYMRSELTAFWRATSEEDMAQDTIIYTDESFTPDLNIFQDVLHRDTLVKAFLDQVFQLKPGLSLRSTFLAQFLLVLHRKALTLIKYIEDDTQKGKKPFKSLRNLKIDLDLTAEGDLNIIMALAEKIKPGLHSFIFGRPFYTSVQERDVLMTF
Sequence of UniProt P30281 (P30281 whole entry, looked up): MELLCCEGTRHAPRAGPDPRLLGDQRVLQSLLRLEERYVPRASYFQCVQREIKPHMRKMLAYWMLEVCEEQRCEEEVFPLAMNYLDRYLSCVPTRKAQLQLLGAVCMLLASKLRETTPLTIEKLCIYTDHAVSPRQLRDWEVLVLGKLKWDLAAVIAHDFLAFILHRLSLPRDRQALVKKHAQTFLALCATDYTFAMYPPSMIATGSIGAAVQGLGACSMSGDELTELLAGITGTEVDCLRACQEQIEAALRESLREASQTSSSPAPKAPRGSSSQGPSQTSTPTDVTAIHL
Sequence of UniProt Q9BUK0 (Q9BUK0 whole entry, looked up): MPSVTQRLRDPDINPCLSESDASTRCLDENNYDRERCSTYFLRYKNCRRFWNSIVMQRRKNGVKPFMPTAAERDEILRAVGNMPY
Sequence of UniProt Q9BRD0 (Q9BRD0 whole entry, looked up): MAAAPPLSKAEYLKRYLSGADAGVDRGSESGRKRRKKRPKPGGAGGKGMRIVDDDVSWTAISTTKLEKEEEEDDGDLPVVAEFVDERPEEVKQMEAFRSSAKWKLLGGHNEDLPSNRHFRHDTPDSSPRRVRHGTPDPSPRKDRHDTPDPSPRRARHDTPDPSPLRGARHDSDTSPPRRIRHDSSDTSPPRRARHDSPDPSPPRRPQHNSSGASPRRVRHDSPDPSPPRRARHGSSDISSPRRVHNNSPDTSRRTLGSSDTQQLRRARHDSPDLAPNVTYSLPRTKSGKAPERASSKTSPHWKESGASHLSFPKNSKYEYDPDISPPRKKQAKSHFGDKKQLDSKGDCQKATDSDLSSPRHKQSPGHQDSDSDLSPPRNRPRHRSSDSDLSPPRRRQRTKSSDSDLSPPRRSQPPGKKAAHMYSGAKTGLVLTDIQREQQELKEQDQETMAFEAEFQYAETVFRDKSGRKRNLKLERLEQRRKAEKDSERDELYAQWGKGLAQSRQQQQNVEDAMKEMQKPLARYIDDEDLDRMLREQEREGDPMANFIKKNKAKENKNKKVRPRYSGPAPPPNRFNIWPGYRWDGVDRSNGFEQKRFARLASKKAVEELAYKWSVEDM
Sequence of UniProt Q12983 (Q12983 whole entry, looked up): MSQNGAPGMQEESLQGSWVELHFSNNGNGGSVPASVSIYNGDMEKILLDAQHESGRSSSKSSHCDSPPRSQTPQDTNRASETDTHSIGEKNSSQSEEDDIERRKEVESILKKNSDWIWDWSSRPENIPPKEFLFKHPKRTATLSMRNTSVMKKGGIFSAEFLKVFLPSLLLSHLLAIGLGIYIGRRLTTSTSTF
Sequence of UniProt Q96L58 (Q96L58 whole entry, looked up): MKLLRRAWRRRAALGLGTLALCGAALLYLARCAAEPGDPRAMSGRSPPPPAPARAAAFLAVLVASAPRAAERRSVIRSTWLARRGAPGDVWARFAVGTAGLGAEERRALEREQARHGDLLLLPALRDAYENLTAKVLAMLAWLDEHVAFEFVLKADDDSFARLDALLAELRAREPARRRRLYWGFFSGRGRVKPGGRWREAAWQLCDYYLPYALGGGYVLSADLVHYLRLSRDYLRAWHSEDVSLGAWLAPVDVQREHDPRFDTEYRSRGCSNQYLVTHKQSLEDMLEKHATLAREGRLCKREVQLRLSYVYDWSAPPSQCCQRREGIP

| Target | log2 fold change |
| --- | --- |
| CDK2 (UniProt P24941) | -0.026 (inactive) |
| CARHSP1 (UniProt H3BNU9) | -0.107 (inactive) |
| BAHCC1 (UniProt Q9P281) | -0.114 (inactive) |
| CASP7 isoform 3 (UniProt P55210) | -0.029 (inactive) |
| BRD2 isoform 2 (UniProt P25440) | -0.025 (inactive) |
| CAPNS1 (UniProt U3KPR7) | 0.155 (inactive) |
| C15orf39 (UniProt Q6ZRI6) | 0.104 (inactive) |
| BMT2 (UniProt Q1RMZ1) | 0.586 (inactive) |
| CHD9 (UniProt Q3L8U1) | 0.212 (inactive) |
| CCND3 (UniProt P30281) | -0.104 (inactive) |
| C3AR1 (UniProt Q16581) | 0.001 (inactive) |
| CHCHD7 isoform 4 (UniProt Q9BUK0) | 0.116 (inactive) |
| C9orf72 (UniProt Q96LT7) | -0.066 (inactive) |
| CHD4, A0A2R8Y521 | -0.19 (inactive) |
| CDK11A (UniProt Q9UQ88) | -0.03 (inactive) |
| CENPV (UniProt Q7Z7K6) | 0.182 (inactive) |
| CDC25A (UniProt P30304) | -0.017 (inactive) |
| BUD13 (UniProt Q9BRD0) | -0.051 (inactive) |
| BNIP3 (UniProt Q12983) | -0.068 (inactive) |
| CEP57L1 (UniProt Q8IYX8) | 0.11 (inactive) |
| CEP295 isoform 3 (UniProt Q9C0D2) | 0.02 (inactive) |
| CDC14A isoform 2 (UniProt Q9UNH5) | -0.04 (inactive) |
| CANX (UniProt D6RHJ3) | 0.021 (inactive) |

Compound: CC1=C(C2=C(C=C1)C(=O)C3=CC=CC=C3N2CCCN)C
Experiment: as above
Method in brief: as §1

| Target | log2 fold change |
| --- | --- |
| CDK2 (UniProt P24941) | -0.016 (inactive) |
| BAHCC1 (UniProt Q9P281) | -0.008 (inactive) |
| ATG4D (UniProt Q86TL0) | 0.319 (inactive) |
| CASP7 isoform 3 (UniProt P55210) | -0.161 (inactive) |
| BRD2 isoform 2 (UniProt P25440) | 0.008 (inactive) |
| ATXN2 (UniProt F8WB06) | 0.187 (inactive) |
| C15orf39 (UniProt Q6ZRI6) | 0.039 (inactive) |
| CHD9 (UniProt Q3L8U1) | 0.038 (inactive) |
| CCND3 (UniProt P30281) | -0.063 (inactive) |
| CEP128 (UniProt Q6ZU80) | 0.078 (inactive) |
| CHCHD7 isoform 4 (UniProt Q9BUK0) | 0.002 (inactive) |
| C9orf72 (UniProt Q96LT7) | 0.014 (inactive) |
| C6orf120 (UniProt Q7Z4R8) | 0.015 (inactive) |
| C8orf88 (UniProt P0DMB2) | 0.006 (inactive) |
| CAPNS1 (UniProt K7ES78) | 0.025 (inactive) |
| BICRA (UniProt Q9NZM4) | -0.168 (inactive) |
| CHD4, A0A2R8Y521 | 0.191 (inactive) |
| CDK11A (UniProt Q9UQ88) | -0.022 (inactive) |
| CDC25A (UniProt P30304) | 0.012 (inactive) |
| BUD13 (UniProt Q9BRD0) | -0.219 (inactive) |
| ATPSCKMT (UniProt Q6P4H8) | 0.019 (inactive) |
| BNIP3 (UniProt Q12983) | -0.002 (inactive) |
| CEP57L1 (UniProt Q8IYX8) | -0.191 (inactive) |
| CDKL5 (UniProt O76039) | -0.351 (inactive) |
| B3GALT6 (UniProt Q96L58) | -0.112 (inactive) |

Compound: CC1=C(C=C(C=C1)NC(=O)C2=CC(=CC=C2)C(C)(C)C#N)NC3=CC4=C(C=C3)N=CN(C4=O)C
Experiment: as above
Method in brief: as §1

| Target | log2 fold change |
| --- | --- |
| CDK2 (UniProt P24941) | -0.017 (inactive) |
| BAHCC1 (UniProt Q9P281) | 0.013 (inactive) |
| ATG4D (UniProt Q86TL0) | -0.096 (inactive) |
| CASP7 isoform 3 (UniProt P55210) | 0.043 (inactive) |
| BRD2 isoform 2 (UniProt P25440) | 0.056 (inactive) |
| C15orf39 (UniProt Q6ZRI6) | -0.03 (inactive) |
| CHD9 (UniProt Q3L8U1) | -0.031 (inactive) |
| ATE1 (UniProt O95260) | -0.101 (inactive) |
| CCND3 (UniProt P30281) | -0.021 (inactive) |
| C3AR1 (UniProt Q16581) | -0.074 (inactive) |
| CHCHD7 isoform 4 (UniProt Q9BUK0) | -0.025 (inactive) |
| C9orf72 (UniProt Q96LT7) | -0.003 (inactive) |
| C8orf88 (UniProt P0DMB2) | 0.052 (inactive) |
| CAPNS1 (UniProt K7ES78) | 0.148 (inactive) |
| BICRA (UniProt Q9NZM4) | -0.012 (inactive) |
| CDK11A (UniProt Q9UQ88) | 0.002 (inactive) |
| CENPV (UniProt Q7Z7K6) | 0.121 (inactive) |
| CDC25A (UniProt P30304) | 0.087 (inactive) |
| BUD13 (UniProt Q9BRD0) | 0.013 (inactive) |
| ATPSCKMT (UniProt Q6P4H8) | -0.015 (inactive) |
| BNIP3 (UniProt Q12983) | 0.045 (inactive) |
| CEP57L1 (UniProt Q8IYX8) | -0.037 (inactive) |
| CDKL5 (UniProt O76039) | 0.111 (inactive) |
| CCDC130 (UniProt P13994) | 0.252 (inactive) |
| CEP295 isoform 3 (UniProt Q9C0D2) | 0.041 (inactive) |
| CDC14A isoform 2 (UniProt Q9UNH5) | 0.145 (inactive) |
| CDAN1 (UniProt H3BPZ6) | -0.172 (inactive) |
| B3GALT6 (UniProt Q96L58) | -0.168 (inactive) |
